L3MBTL1 inh: qHTS Assay for the Inhibitors of L3MBTL1; Lethal(3)malignant brain tumor-like protein 1 (Homo sapiens), Q9Y468; AlphaScreen L3MBTL1–H3K9me1 peptide binding; Potency, µM (top dose mostly 57.1 µM), for inactives: top-dose activity, negative = inhibition, usual class: inhibitors; hit rate 0.66% among 230,000; further: nearly all actives have a fitted effect of over 60% in size
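First, the protein-peptide complex forms for 30 min at room temperature (L3MBTL1 50 nM, biotinylated H3K9me1 peptide 75 nM). Next, compounds are pin-transferred and incubated 30 min. Finally, AlphaScreen beads are added and read after 30 min.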
RECQ1 inh-1: qHTS Assay for Inhibitors of RecQ-Like Dna Helicase 1 (RECQ1). ATP-dependent DNA helicase Q1 (Homo sapiens), P46063. RECQ1 DNA unwinding, red fluorescence kinetic read. hit rate 0.54% among 240,000. Potency, µM (titrated, usually from 57.3 µM), without a hit: at the highest dose activity, negative = inhibition, most hits filed as inhibitors;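 further: plate controls were vehicle for no effect and no enzyme for full effect; nearly all actives have a fitted effect of over 30% in size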
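50 nM RECQ1T1 preincubated 15 min with compound in Tris pH 8.0 buffer with MgCl2, DTT, Tween-20 and 2.5 ug/ml poly(dI-dC); started with 200 nM TAMRA/BHQ-2 forked duplex and 2 mM ATP. Unwinding read as fluorescence (525/598 nm), two reads 2 h apart.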
BLM helicase inh: qHTS Assay for Inhibitors of Bloom's syndrome helicase (BLM); RecQ-like DNA helicase BLM (Homo sapiens), P54132; recombinant BLM DNA unwinding, fluorescence dequenching; Potency, µM (doses to about 56.1 µM), for the others: at the highest dose activity change, negative = inhibition, hits mostly inhibitors; hit rate 0.2% among 350,000; AID 2528, 2010;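 further: plate controls were vehicle for no effect and no enzyme for full effect; nearly all actives have a fitted effect of over 35% in size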
Target sequence (P54132 whole entry, looked up): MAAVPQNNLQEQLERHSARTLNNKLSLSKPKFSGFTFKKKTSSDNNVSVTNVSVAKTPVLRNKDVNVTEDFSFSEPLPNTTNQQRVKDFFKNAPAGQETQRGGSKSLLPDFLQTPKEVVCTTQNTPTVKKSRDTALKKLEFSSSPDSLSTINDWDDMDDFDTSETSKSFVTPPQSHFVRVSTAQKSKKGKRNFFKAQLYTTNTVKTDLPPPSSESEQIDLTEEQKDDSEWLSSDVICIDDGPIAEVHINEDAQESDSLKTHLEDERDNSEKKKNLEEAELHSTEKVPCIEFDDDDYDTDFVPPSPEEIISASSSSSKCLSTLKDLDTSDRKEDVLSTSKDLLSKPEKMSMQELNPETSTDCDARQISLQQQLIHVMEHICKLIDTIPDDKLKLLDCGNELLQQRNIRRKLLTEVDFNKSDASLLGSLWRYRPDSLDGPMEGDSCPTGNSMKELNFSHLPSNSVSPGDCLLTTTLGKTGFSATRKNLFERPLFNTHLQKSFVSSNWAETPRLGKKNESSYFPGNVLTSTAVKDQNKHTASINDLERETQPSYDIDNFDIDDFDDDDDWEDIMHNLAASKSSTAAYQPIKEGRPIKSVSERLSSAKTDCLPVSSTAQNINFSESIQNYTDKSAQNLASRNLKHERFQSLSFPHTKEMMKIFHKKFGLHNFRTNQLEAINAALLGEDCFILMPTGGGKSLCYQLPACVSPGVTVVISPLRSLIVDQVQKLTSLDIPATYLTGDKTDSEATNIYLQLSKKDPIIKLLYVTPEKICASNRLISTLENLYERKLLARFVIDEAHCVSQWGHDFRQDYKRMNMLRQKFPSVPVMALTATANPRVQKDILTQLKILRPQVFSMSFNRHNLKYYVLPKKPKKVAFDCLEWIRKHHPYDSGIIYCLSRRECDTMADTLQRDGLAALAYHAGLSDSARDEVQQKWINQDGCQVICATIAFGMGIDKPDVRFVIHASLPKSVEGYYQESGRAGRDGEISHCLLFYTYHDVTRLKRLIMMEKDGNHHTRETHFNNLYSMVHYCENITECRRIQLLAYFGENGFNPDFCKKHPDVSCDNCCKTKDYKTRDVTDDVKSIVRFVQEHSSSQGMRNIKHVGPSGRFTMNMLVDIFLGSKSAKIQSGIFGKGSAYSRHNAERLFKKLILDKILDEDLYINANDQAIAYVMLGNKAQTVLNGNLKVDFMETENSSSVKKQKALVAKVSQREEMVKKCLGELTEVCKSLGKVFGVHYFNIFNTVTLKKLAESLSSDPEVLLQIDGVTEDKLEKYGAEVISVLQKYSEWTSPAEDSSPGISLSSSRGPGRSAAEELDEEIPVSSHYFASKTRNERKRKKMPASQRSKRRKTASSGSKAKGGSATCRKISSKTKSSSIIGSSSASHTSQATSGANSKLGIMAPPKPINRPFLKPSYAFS
APEX1 inh: qHTS Assay for Inhibitors of the Human Apurinic/apyrimidinic Endonuclease 1 (APE1); Potency, µM (highest dose often 65.8 µM), without a hit: at the highest dose activity change, negative = inhibition, most hits filed as inhibitors; DNA repair nuclease/redox regulator APEX1 (Homo sapiens), P27695; hit rate 0.35% among 350,000; recombinant APE1, TAMRA/BHQ-2 abasic DNA cleavage fluorescence;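 further: plate controls were vehicle for no effect and reference inhibitor for full effect; nearly all actives have a fitted effect of over 55% in size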
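0.75 nM APE1 + cpd, 15 min RT; start w/ 50 nM TAMRA/BHQ-2 THF-abasic dsDNA; kinetic fluor 525/598 nm ×3 reads @60 s; Δ(read3−read1); normalized to DMSO and NSC13755 control wells.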
RECQ1 conf: Confirmation qHTS Assay for Inhibitors of RecQ-Like Dna Helicase 1 (RECQ1) | shares compounds with RECQ1 inh-1 | RECQ1 helicase DNA unwinding, fluorescence | Potency, µM (titrated, usually from 229 µM), for the others: at the highest dose activity change, negative = inhibition, hits mostly inhibitors | hit rate 28% among 610 | AID 2708, 2010; further: nearly all actives have a fitted effect of over 45% in size
RECQ1 ADP FP: Counterscreen for RECQ1 Inhibitors: ADP Fluorescence Polarization Displacement Assay; ADP fluorescence polarization displacement counterscreen; shares compounds with RECQ1 inh-1; Potency, µM (series often up to 228 µM), for inactives: at the highest dose activity change, negative = inhibition, usual class: inhibitors; AID 2711, 2010; hit rate 27% among 530; further: nearly all actives have a fitted effect of over 45% in size
RECQ1 inh-2: Confirmation qHTS Assay for Inhibitors of RecQ-Like Dna Helicase 1 (RECQ1) - Round 2 Cherry Picks. shares compounds with RECQ1 inh-1. recombinant RECQ1 DNA unwinding, red fluorescence. Potency, µM (top dose mostly 119 µM), inactives show at the top dose activity, negative = inhibition, actives largely listed as inhibitors. hit rate 15% among 1,100. AID 504841, 2011; further: nearly all actives have a fitted effect of over 50% in size
* marks the source's active call; other numbers are inactive results; i = inactive; ? = inconclusive; nt = not tested or not shown; [ ] = another dose, or the depositor's remark. Sampled rows, rich in hits. Any-hit rate of the full collection: about 0.78%. The call rests on the fitted dose curve; in most records, active means well fitted curve in the direction sought with a large enough effect; inconclusive means small, poorly fitted or top-dose-only effect, or another doubt; inactive means no such curve, though single readings can be large; an effect the other way counts as inactive or inconclusive. Unless noted, on the % scale 0 is the no-effect control and ±100 the full control effect; potency means the concentration at half of the fitted maximal effect.

SMILES	L3MBTL1 inh	RECQ1 inh-1	BLM helicase inh	APEX1 inh	RECQ1 conf	RECQ1 ADP FP	RECQ1 inh-2
Cc1ccc(O)c(NC(=O)c2ccc(Br)c(S(=O)(=O)N3CCCCC3)c2)c1	nt	nt	-14%	nt	nt	nt	nt
Cc1ccc(CNc2ccc(N3CCNCC3=O)cc2)cc1	nt	nt	nt	-4%	nt	nt	nt
COc1ccc(OCC(O)CN2CCC(CN3C(=O)c4cccc5cccc(c45)C3=O)CC2)cc1 (configuration not stated)	-6%	i	-13%	4%	nt	nt	nt
CNC(=O)COC(=O)c1ccc(Cl)c(S(=O)(=O)N2CCCC2)c1	-11%	-2%	0%	-16%	nt	nt	nt
CO/N=C1/[C@H]2O[C@@H]2[C@@H](O)[C@H]2[C@H]1CCn1c(=O)n(-c3ccccc3)c(=O)n12	nt	i[11.5 µM]	2%[12.4 µM]	9%[12.4 µM]	nt	nt	nt
CCOC(=O)Cc1cc(C(=O)Nc2ccc(Br)cc2)sc1-c1ccc(C)cc1	nt	nt	-7%	nt	nt	nt	nt
CC(O)c1c(-c2ccccc2)nn(C)c1Cl (configuration not stated)	-7%	40µM*	-1%	22%	nt	nt	-9%
COc1ccc(C(CC(=O)N2CCCC2)c2c(OC)cc(OC)c3c(-c4ccccc4)cc(=O)oc23)cc1 (configuration not stated)	nt	13µM*	?	10µM*	nt	nt	20µM*
COc1ccc2c(c1)CC/C(=C\c1ccc(OC)c(Cn3cccn3)c1)C2=O	nt	-1%	-9%	3%	nt	nt	nt
CCCCn1c(NC(=O)c2ccco2)c(S(=O)(=O)c2ccc(C)cc2)c2nc3ccccc3nc21	-8%	?	-23%	?	nt	nt	-28%
O=C(NCCCCC(NC(=O)c1ccc([N+](=O)[O-])cc1)C(=O)O)c1ccc([N+](=O)[O-])cc1 (configuration not stated)	nt	i	0%	3%	7%	-2%	nt
O=c1c(OC2OC(CO)C(O)C(O)C2O)c(-c2ccc(O)c(O)c2)oc2cc(O)cc(O)c12 (configuration not stated)	?	-16%	-2%	?	nt	nt	nt
NC(=O)COC(=O)c1cc(-c2ccco2)nc2ccccc12	-3%	?	-3%	?	nt	nt	nt
CCc1ccc(OCC(=O)NC2CC(C)(C)NC(C)(C)C2)cc1	3%	?	-3%	-6%	nt	nt	13%
CC(C)(C)N[S+](=O)([O-])c1cccc(-c2nnc(SCC(=O)Nc3ccc(C(=O)O)cc3)n2-c2ccccc2)c1	nt	nt	nt	8%	nt	nt	nt
O=c1cc(-c2ccc(O)c(O)c2)oc2c1ccc1ccccc12	-10%	nt	nt	-14%	nt	nt	nt
Fc1cccc(F)c1/C=N/NC(=S)Nc1cccnc1	-17%	i	0%	12%	nt	nt	nt
Cn1cc(C(=O)NCc2ccccc2)c(=O)c2cc(S(=O)(=O)N3CCCCCC3)ccc21	nt	nt	-5%	nt	nt	nt	nt
CCn1c(C)c(C)c2cc(C(=O)Nc3cccc(Cl)c3)ccc21	-13%	7.9µM*	-12%	7%	-14%[114 µM]	10%[91.9 µM]	-16%
Nc1ccccc1C(=O)/C=C\c1ccc2c(c1)OCO2	nt	4%[11.5 µM]	-5%[12.4 µM]	-7%[12.4 µM]	nt	nt	nt
Cc1ccc(-n2c(=O)c(C#N)cc3c(=O)n4ccccc4nc32)cc1	-6%	35µM*	-3%	?	nt	nt	1%
CC(C)(C)OC(=O)C[C@H]1C/C=C\C[C@@H](CC(=O)N(CCO)Cc2ccccc2)C(=O)N[C@H](C(C)(C)C)COC1=O	2%	nt	nt	-30%	nt	nt	nt
COC(=O)c1sc2ccccc2c1NC(=O)c1ccc(S(=O)(=O)N2CCCC(C)C2)cc1 (configuration not stated)	-11%	3%	-2%	-1%	nt	nt	nt
O=C(c1c(O)cc(O)cc1O)C1c2c(cc(O)c3c2O[C@H](c2ccc(O)cc2)[C@@H](O)C3)OC1c1ccc(O)cc1 (some centres not stated)	?	nt	nt	-9%	nt	nt	nt
CC(C)(C)n1ncc2c(=O)n(Cc3c(F)ccc(Cl)c3Cl)cnc21	nt	nt	nt	1%	nt	nt	nt
SMILES	L3MBTL1 inh	RECQ1 inh-1	BLM helicase inh	APEX1 inh	RECQ1 conf	RECQ1 ADP FP	RECQ1 inh-2
O=c1[nH]c2ccccc2c2nc3ccccn3c12	3%	12%	25%	-3%	nt	nt	nt
C=C1c2c(Cl)ccc(O)c2C(O)=C2C(=O)[C@@]3(O)C(O)=C(C(N)=O)C(=O)[C@@H](N(C)C)[C@@H]3[C@@H](O)[C@H]12	nt	3.5µM*	-6%[21.4 µM]	nt	50%[69.1 µM]	32µM*	nt
COc1cccc2c1C(=O)c1c(O)c3c(c(O)c1C2=O)C[C@](O)(C(=O)CO)C[C@H]3O[C@@H]1C[C@H](N)[C@H](O)[C@H](C)O1	nt	8.9µM*	?	11µM*	63µM*	1.1µM*	nt
Cc1ccsc1CNc1ncnc2ccc(-c3c(C)noc3C)cc12	0%	-5%	-6%	?	nt	nt	nt
CCc1sc(C(C2C(=O)CC(C)(C)CC2=O)C2C(=O)CC(C)(C)CC2=O)cc1[N+](=O)[O-]	-1%	3.2µM*	-4%	-7%	nt	nt	-12%
O=C1c2cccc3cccc(c23)C(=O)N1/N=C/c1ccc(O)cc1O	-9%	-9%	-7%	-9%	nt	nt	nt
CCN(c1ccccc1C)S(=O)(=O)c1nnc(NC(=O)c2ccccc2C)s1	nt	nt	-6%	nt	nt	nt	nt
Cc1cccc(NC(=O)Cn2c(=O)ccc3cc(S(=O)(=O)N4CCCC4)ccc32)c1C	nt	nt	-1%	nt	nt	nt	nt
CCCc1ccc(C2Sc3ccccc3NC3=C2C(=O)c2ccccc23)cc1 (configuration not stated)	nt	nt	-13%	nt	nt	nt	nt
O=C1N/C(=N/NC(=O)c2cccc3ccccc23)S/C1=C\c1ccccc1OCc1ccccc1	1%	?	-26%	10%	nt	nt	?
CN(c1ccc(F)cc1)S(=O)(=O)c1ccc(Cl)c(C(=O)Nc2ccc3c(c2)CCC3)c1	5%	32µM*	-2%	10%	nt	nt	-16%
CC[C@H](C)[C@H](NC(=O)[C@H](Cc1ccc(O)cc1)NC(=O)[C@H](Cc1cnc[nH]1)NC(=O)[C@H](CCCNC(=N)N)NC(=O)[C@H](CC(C)C)NC(=O)[C@H](C)NC(=O)[C@H](CO)NC(=O)[C@H](Cc1ccc(O)cc1)NC(=O)[C@H](Cc1ccc(O)cc1)NC(=O)[C@H](CCCNC(=N)N)NC(=O)[C@H](C)NC(=O)[C@H](CC(C)C)NC(=O)[C@H](CC(=O)O)NC(=O)[C@H](CCC(=O)O)NC(=O)[C@H](C)NC(=O)[C@@H]1CCCN1C(=O)[C@H](C)NC(=O)[C@H](CC(=O)O)NC(=O)[C@H](CCC(=O)O)NC(=O)CNC(=O)[C@@H]1CCCN1C(=O)[C@H](CC(N)=O)NC(=O)[C@H](CC(=O)O)NC(=O)[C@@H]1CCCN1C(=O)[C@H](CCCCN)NC(=O)[C@@H](N)CO)C(=O)N[C@@H](CC(N)=O)C(=O)N[C@@H](CC(C)C)C(=O)N[C@H](C(=O)N[C@H](C(=O)N[C@@H](CCCNC(=N)N)C(=O)N[C@@H](CCC(N)=O)C(=O)N[C@@H](CCCNC(=N)N)C(=O)N[C@@H](Cc1ccc(O)cc1)C(N)=O)[C@@H](C)O)[C@@H](C)CC	nt	-1%	-11%	-3%	nt	nt	nt
COC(C1CCCCC1)C(C)C(OCc1cccc(Br)c1)C(C)CO (configuration not stated)	nt	-3%[11.5 µM]	-2%[12.4 µM]	15%[12.4 µM]	nt	nt	nt
Cc1ccc(OCC(O)Cn2c3ccccc3c3ccccc32)cc1 (configuration not stated)	10%	?	-10%	-4%	nt	nt	-48%
Cc1ccc(OCc2ccc(C(=O)Nc3ccc(C(N)=O)cc3)o2)c([N+](=O)[O-])c1	5%	?	-1%	-4%	nt	nt	?
CCn1c(/C=C/c2ccc(O)cc2)nc2ccccc2c1=O	-6%	nt	-8%	27%	nt	nt	nt
CN(C)C1C(=O)C(C(N)=O)=C(O)[C@@]2(O)C(=O)C3=C(O)c4c(O)ccc(Cl)c4[C@@H](O)C3C[C@@H]12 (some centres not stated)	nt	-8%	nt	-12%	nt	nt	nt
COc1ccc(CCn2c(=S)[nH]c3cc(C(=O)N4CCOCC4)ccc3c2=O)cc1OC	nt	35µM*	-6%	17%	nt	nt	-48%

Assay outcomes from PubChem BioAssay.
